Hits are enriched below; roughly 3.8% of the tested compounds scored in any of these assays.
Jurkat NFkB inh = inhibitors of the PMA/ionomycin-induced NF-kB reporter in Jurkat cells; PMA/ionomycin-induced NF-kB luciferase reporter, luminescence; hit rate 0.53% among 330,000; inhibition, % at 4 µM; AID 435003; in the data active = inhibition above about 50%
Gli-Sufu antag = antagonists of Gli-Sufu signaling | hit rate 0.74% among 340,000 | inhibition, % at 5 µM | Sufu-KO-LIGHT fibroblasts, Gli luciferase reporter luminescence;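 active = inhibition above about 55%, limit read from the data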
Mdm2-MdmX inh = human Mdm2/MdmX binding inhibition; O15151+Q00987; SaOS-2 split-luciferase Mdm2/MdmX complementation, luminescence; inhibition, % at 8 µM; hit rate 3% among 330,000;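 active = inhibition of at least 50% at 8 µM in the primary screen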
Shn3 inh set2 = Schnurri-3 reporter inhibition in Clone20 osteoblasts. hit rate 0.52% among 360,000. inhibition, % at 12.5 µM. AID 588674. Clone20 osteoblast Shn3 3'UTR firefly luciferase, 24 h;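 active = mean inhibition of at least 75% with every replicate also reaching 75%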
697 NFkB inh = inhibitors of the PMA/ionomycin-induced NF-kB reporter in 697 B cells. hit rate 0.33% among 330,000. inhibition, % at 4 µM. AID 435022. 697 B-cell NF-kB luciferase reporter, 16 h; in the data active = inhibition above about 35%
Gli-Sufu confirm = confirmation of Gli-SUFU pathway antagonists. shares compounds with Gli-Sufu antag. Sufu-KO-LIGHT cells, Gli luciferase reporter, luminescence. inhibition, % at 5 µM. hit rate 40% among 2,500. AID 602428;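 active = mean inhibition at 5 µM reaching about 45%, limit read from the data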
Gli cytotox = counter-screen for Gli-SUFU antagonists: cytotoxicity; Sufu-KO-LIGHT cells cytotoxicity, ATP luminescence; hit rate 32% among 2,500; AID 651994; shares compounds with Gli-Sufu antag; cytotoxicity, % at 5 µM;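 active = mean cytotoxicity at 5 µM above about 25%, limit read from the data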;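 also: cells exposed to compound overnight for roughly 16 to 18 hours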
Wnt3a cs = Wnt3a reporter inhibition counter-screen. Wnt-LIGHT cells, Wnt3a-driven luciferase reporter, luminescence. inhibition, % at 6.25 µM. AID 651995. shares compounds with Gli-Sufu antag. hit rate 20% among 2,500;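 active = mean inhibition above about 25%, limit read from the data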
Each line names hits and unclear results; the compound was inactive in the other large screens (follow-up assays come after a bar, where shown).

C=CCOc1ccc(CNc2ccc(NC(=O)CC(C)C)cc2)cc1OC	none
Cc1cccnc1CN1CCN(C(=O)c2cc(COc3ccc4ncccc4c3)on2)CC1	Gli-Sufu antag 62, Shn3 inh set2 88 | Gli-Sufu confirm 66 | Gli cytotox 27 | Wnt3a cs 27
Cc1ccc(S(=O)(=O)NCC(=O)NCc2ccncc2)cc1	none
COc1ccc(COc2cc(-c3cccc(OC)c3)nc3ccc(NC(=O)c4ccc(Cl)cc4)cc23)cc1	none
COc1ccc2nc(SCC(C)=O)c(C#N)cc2c1	none
O=C(Nc1ccccc1)C1=C[C@H](C2CCCCC2)C[C@H](OCCCCO)O1	Gli-Sufu antag 62 | Gli-Sufu confirm 82 | Gli cytotox inactive | Wnt3a cs inactive
COc1ccc(-c2cc(C(F)(F)F)n3ncc(C(=O)N4CCCCC4c4cccnc4)c3n2)cc1 (stereo not given)	none | Gli-Sufu confirm inactive | Gli cytotox inactive | Wnt3a cs inactive
COc1ccccc1CNC(=O)C1(C)CCN1Cc1ccc2ccccc2c1 (stereo not given)	none (no result: Jurkat NFkB inh, Gli-Sufu antag, Mdm2-MdmX inh, 697 NFkB inh)
CC(=O)Nc1ccc(NC(=O)c2ccc(CN3CCc4ccccc4C3)cc2)cc1	none
Cc1ccc(C(=O)CC(=O)c2ccccc2)cc1	none
O=C(Nc1ccccc1)c1cc(C2COCCN2C(=O)CCCc2ccccc2)on1 (stereo not given)	none (no result: Jurkat NFkB inh, Gli-Sufu antag, Mdm2-MdmX inh, 697 NFkB inh)
COc1ccccc1NC(=O)Cn1cc(C(=O)c2ccco2)c2ccccc21	Gli-Sufu antag 56 | Gli-Sufu confirm 69 | Gli cytotox 38 | Wnt3a cs 31
COc1ccc(-c2n[nH]c(C)c2-c2ccc(Cl)cc2)c(O)c1	none
O=C(NC1CCCCCCC1)c1cc(COc2ccc3ncccc3c2)on1	Gli-Sufu antag 73, Shn3 inh set2 88 (no result: Jurkat NFkB inh, Mdm2-MdmX inh, 697 NFkB inh) | Gli-Sufu confirm 73 | Gli cytotox 28 | Wnt3a cs inactive
CCOC(=O)N1CCN(C(=O)c2cc(COc3ccc4ncccc4c3)on2)CC1	Gli-Sufu antag 67, Shn3 inh set2 inconclusive | Gli-Sufu confirm 51 | Gli cytotox inactive | Wnt3a cs inactive
COc1ccc(N(CC(=O)NCCSCc2ccc(C)cc2)S(=O)(=O)c2ccccc2)cc1	Gli-Sufu antag 95.1 | Gli-Sufu confirm inactive | Gli cytotox inactive | Wnt3a cs inactive
O=C1N(c2cccc3ccccc23)C(c2ccccc2)N2CCCN12 (stereo not given)	Gli-Sufu antag 81 | Gli-Sufu confirm inactive | Gli cytotox inactive | Wnt3a cs inactive
CC(=O)Nc1ccc(NC(=O)COc2ccc(-c3ccc(C#N)cc3)cc2)cc1	none
C[C@@H]1CN([C@@H](C)CO)C(=O)c2cc(C#Cc3ccccc3)cnc2O[C@@H]1CN(C)Cc1ccccn1	none (no result: Jurkat NFkB inh, Gli-Sufu antag, Mdm2-MdmX inh, 697 NFkB inh)
CCc1ccc(Nc2n[n+](-c3ccccc3)c(-c3ccc(OCc4ccccc4)cc3)s2)cc1	none
COc1ccc(-c2cnnc(N/N=C/c3ccc(OC)c(OC)c3)n2)cc1	none | Gli-Sufu confirm inactive | Gli cytotox inactive | Wnt3a cs inactive
c1ccc(-c2cn(-c3ccccc3)c3[n+]2CCS3)cc1	Gli-Sufu antag 65 | Gli-Sufu confirm 64 | Gli cytotox 26 | Wnt3a cs inactive
N#Cc1c(-c2ccccc2)cc(C2CC2)nc1N	none | Gli-Sufu confirm inactive | Gli cytotox inactive | Wnt3a cs inactive
O=C(CSCc1ccccc1)N/N=C/c1cc2c(cc1Br)OCO2	none
CN(C)c1ccc(C(=O)N2CCNC(=O)C2CC(=O)Nc2ccc(F)cc2)cc1 (stereo not given)	Gli-Sufu antag 95 | Gli-Sufu confirm inactive | Gli cytotox inactive | Wnt3a cs inactive
CCc1ccccc1NC(=O)CN(c1cccc(OC)c1)S(C)(=O)=O	Gli-Sufu antag 92.2 | Gli-Sufu confirm inactive | Gli cytotox inactive | Wnt3a cs inactive
